Assay results from PubChem BioAssay (NCI).
The panel holds about 83,000 compounds, 20% with a hit somewhere; the sample as a whole holds those more often.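 Assay: single dose, 48 h. Readout: percent growth (0 = no net growth; negative = cell death). Active: <10.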 The source made the active and inactive calls.

The compounds below were run on SNB-75 CNS (assay: NCI-60 one-dose screen, 48 h (100 = growth as untreated, 0 = no growth, -100 = all killed)). Conditions: 10 µM unless noted.
Method: Growth inhibition of the SNB-75 human tumor cell line is measured as a screen for anti-cancer activity. Cells are grown in 96 well plates and exposed to the test compound for 48 hours. Compounds are tested at a single concentration, which is 10^-5 M for most compounds. The reported endpoint is percent growth (GI% or GIPRCNT), where numbers from 0 - 100% represent growth inhibition, and numbers from -100% - 0 represent cell death. For example, a value of 40 represents 60% growth inhibition. A value of 0 means no net growth occurred over the course of the experiment. A value of -40 indicates 40% of cells at the beginning of the experiment died by the end of the experiment. A value of -100 means all cells are dead at the end of the experiment.
NCI-60 Human Tumor Cell Lines Screen was performed using the standard one-dose NCI protocol, which is described in more detail at https://dtp.cancer.gov/discovery_development/nci-60/default.htm.
Compounds with GIPRCNT values below 10 were considered active. Activity score was based on GIPRCNT using the following formula: […]
Score is 0 for GIPRCNT values of 100 or above, 50 for GIPRCNT values of 0, and 100 for GIPRCNT values of -100.
In the case of `COc1ccc(-c2cnc3ccccc3n2)cc1`, the growth was 72.4% (inactive).
`O=C(O)c1cn(C2CC2)c2cc(N3CCN(C(=O)Nc4nc(-c5ccccc5)cs4)CC3)c(F)cc2c1=O` was tested, and the growth was 9.5% (active).
In the case of `CC1Cc2c(ncn3c(-c4ccc(F)cc4)nnc23)N(C)c2ccccc21` (stereo not given), the growth was -7.85% (active).
In the case of `COc1ccc(-c2nnc(COc3ccc(Cl)cc3Cl)o2)cc1OC`, the growth was -42% (active).
`Cc1nc2ccccc2c(/C=C/c2ccccc2)c1C(=O)/C=C/c1ccc(C(F)(F)F)cc1` was tested, and the growth was -5.13% (active).
With `N#Cc1c(-c2ccc(Cl)cc2)nc(NCCO)[nH]c1=O` the growth was 81% (inactive).
For `Cc1cccc2c3c(sc12)C(c1ccc(Cl)cc1)C(C#N)=C(N)O3` (stereo not given), the growth was 4.24% (active).
With `NCCCNc1nc2ccccc2c2c(=O)c3cc(F)cc(F)c3sc12` the growth was 74.7% (inactive).
`Cc1cc(=O)oc2cc(OC(=O)CN3CCN(C)CC3)ccc12` was tested, and the growth was 74.5% (inactive).
With `Cc1ccc(-c2nc(N3CCN(CC(=O)Nc4ccc(Cl)c(C(F)(F)F)c4)CC3)c3ccccc3n2)cc1` the growth was 81.2% (inactive).
`COc1ccccc1/C=C1\Oc2cc(OCCN3CCC(Cc4ccccc4)CC3)ccc2C1=O` was tested, and the growth was 83.6% (inactive).
`COc1ccc2c(c1)nc(NNC(=O)c1cnccn1)c1cccn12` was tested, and the growth was 70.5% (inactive).
`NC(=O)C1(Nc2ccc(Br)cc2)CCCC1` was tested, and the growth was 93.2% (inactive).
In the case of `NC1=NC(c2cccc(Br)c2)c2sc3ccc(Cl)cc3c2N1` (stereo not given), the growth was 75.6% (inactive).
With `Cc1ccc(-c2cnc3sc(C(=O)NCCc4ccccc4)c(C)n23)cc1` the growth was 79.3% (inactive).
In the case of `Cc1nc2ccccc2c(/C=C/c2ccc(Cl)cc2)c1C(=O)/C=C/c1ccc(C(F)(F)F)cc1`, the growth was -79.6% (active).
For `N#C/C(=C\c1ccc(F)cc1)n1nc2cccc(F)c2n1`, the growth was 0.195% (active).
For `Cc1cc(O)c(C2=NN(c3ccc(S(N)(=O)=O)cc3)C(/C=C/c3ccccc3)C2)cc1Cl` (stereo not given), the growth was 51.3% (inactive).
In the case of `Cc1c(C(=O)NCCCc2ccccc2)sc2ncc(-c3ccc(Br)cc3)n12`, the growth was 98.4% (inactive).
`O=C1c2cccc3cccc(c23)C(=O)N1Nc1nc(N2CCOCC2)nc(N2CCN(c3ccccc3)CC2)n1` was tested, and the growth was 21.4% (inactive).
`COc1ccc(-c2cc3c4c(nc5ccccc5c4c2)CC(c2cc(OC)c(OC)c(OC)c2)O3)cc1` (stereo not given) was tested, and the growth was -30% (active).
`S=C(c1cccs1)N1CCN(c2cccc(Cl)c2)CC1` was tested, and the growth was 100% (inactive).
With `CCc1cccc2c1S/C(=C/c1ccc(OC)cc1)C2=O` the growth was 26.6% (inactive).
In the case of `N#Cc1c(-c2ccccc2)nc(SCC(=O)Nc2nc(-c3ccc(Cl)cc3)cs2)[nH]c1=O`, the growth was 84.3% (inactive).
`O=c1c2cc(F)ccc2sc2c(NCCCNCCO)nc3ccc(F)cc3c12` was tested, and the growth was 54.2% (inactive).
With `CCCCOc1nc2ccc(OC)cc2cc1-c1cc(-c2ccc(Cl)cc2)nc(-c2ccc(Cl)cc2)c1` the growth was 91.2% (inactive).
For `COc1ccc(-c2ncnc3c2ncn3CC#CCCl)cc1`, the growth was 93.5% (inactive).
For `C#Cc1cccc(NC(=O)c2ccc(NC(=O)C=C)cc2)c1`, the growth was 39.4% [8.25 µM] (inactive).
In the case of `CCn1cnc2c1c(=O)[nH]c(=O)n2CC1CCC(CNS(=O)(=O)c2ccc(OC3CCOCC3)c(F)c2)CC1` (stereo not given), the growth was 7.93% (active).
With `CN1CCN(CC(=O)N2c3cccc4cccc(c34)N(C(=O)CN3CCN(C)CC3)C2c2cn(-c3ccccc3)nc2-c2cccc([N+](=O)[O-])c2)CC1` the growth was 65% (inactive).
`CCOC(=O)c1c(C)oc2ncnc(N3CCN(C(=O)COc4ccc(C(C)(C)C)cc4)CC3)c12` was tested, and the growth was 93.5% (inactive).
With `COc1cccc(-c2nc(-c3ccc(NC(=O)C(C)C)cc3)[nH]c2-c2ccnc(Br)c2)c1` the growth was 10.5% (inactive).
In the case of `CC(C)(C)NC(=O)C(OC(=O)c1cccc(Cl)c1)c1ccc(Cl)cc1` (stereo not given), the growth was 103% (inactive).
With `COc1ccc(N2C(=O)C(Oc3ccccc3)C2c2ccc(C)cc2)cc1` (stereo not given) the growth was 97.7% (inactive).
For `C/C=C(\C)C(=O)N[C@H]1[C@@H](OC(C)=O)C[C@]2(C)C3CC[C@@]4(C)C(CC[C@@H]4C(C)N(C)C)C3CCC2[C@H]1O` (stereo not given in full), the growth was 60.3% (inactive).
In the case of `CCN1C(=O)N(CC)C2Nn3c(s/c(=C4\C(=O)N(CC(C)C)c5ccccc54)c3=O)=NC21` (stereo not given), the growth was 14.1% (inactive).
In the case of `Cn1cc(-c2ccc3cc(-c4ccc(CC(=O)Nc5cc(C(C)(C)C)nn5C)cc4)cnc3c2)cn1`, the growth was 3.79% (active).
For `COc1cc2cc(Oc3ccc(NC(=O)Nc4cccc(C(F)(F)F)c4)cc3)c(C)nc2cc1OCCN1CCOCC1`, the growth was 77.8% (inactive).
With `CCCCCCn1c(-c2ccc(C(=O)O/N=C(\N)c3ccc4c(c3)OCO4)cc2)nc(-c2ccccc2)c1-c1ccccc1` the growth was -6.91% (active).
For `NCCCNc1nc2ccccc2c2c(=O)c3cc(F)cc(Cl)c3sc12`, the growth was 69.7% (inactive).
